Z-score data for 71 compounds are collected here from PubChem BioAssay AID488969 (Vanderbilt High Throughput Screening Facility, 2010).

Several values for one entry are separate records, joined by “and”; a condition that tells them apart may be missing. Equal values may be shown once. Whole data set: some 110,000 compounds, median “z-score” near -0.1, cut for the highest 2% near 2. What follows is part of a selection rich in the highest values, with near analogues and random picks from the rest. Activity calls are given as the source filed them.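 Rule for the calls: active = z-score in the third read window above 3 or below -3; inactive = the rest.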

Chain of Metabotropic glutamate receptor 8 (Rattus norvegicus) (P70579 whole entry, looked up): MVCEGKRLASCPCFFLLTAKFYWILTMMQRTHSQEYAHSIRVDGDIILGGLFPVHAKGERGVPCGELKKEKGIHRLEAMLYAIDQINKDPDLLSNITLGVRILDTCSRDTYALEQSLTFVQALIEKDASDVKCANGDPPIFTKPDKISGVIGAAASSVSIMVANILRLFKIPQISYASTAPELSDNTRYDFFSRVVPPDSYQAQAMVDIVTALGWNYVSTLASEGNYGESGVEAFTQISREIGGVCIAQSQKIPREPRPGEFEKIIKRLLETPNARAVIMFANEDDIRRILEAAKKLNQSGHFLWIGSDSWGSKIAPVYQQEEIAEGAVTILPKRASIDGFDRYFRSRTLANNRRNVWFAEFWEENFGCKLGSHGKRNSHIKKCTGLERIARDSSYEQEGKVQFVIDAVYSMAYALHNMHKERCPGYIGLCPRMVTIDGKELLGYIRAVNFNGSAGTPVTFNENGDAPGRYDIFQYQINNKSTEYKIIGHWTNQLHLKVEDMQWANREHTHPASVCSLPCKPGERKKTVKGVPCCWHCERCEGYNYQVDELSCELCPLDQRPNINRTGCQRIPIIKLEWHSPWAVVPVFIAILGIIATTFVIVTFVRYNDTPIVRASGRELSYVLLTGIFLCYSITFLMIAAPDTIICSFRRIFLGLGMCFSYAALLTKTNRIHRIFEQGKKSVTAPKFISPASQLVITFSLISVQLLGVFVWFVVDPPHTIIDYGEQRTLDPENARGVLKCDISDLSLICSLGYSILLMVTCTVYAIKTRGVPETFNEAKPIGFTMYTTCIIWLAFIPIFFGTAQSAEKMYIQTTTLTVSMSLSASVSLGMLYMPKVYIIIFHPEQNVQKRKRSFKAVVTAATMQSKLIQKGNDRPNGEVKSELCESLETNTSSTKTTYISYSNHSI

This experiment addresses Metabotropic glutamate receptor 8 (Rattus norvegicus) (UniProt P70579). Put plainly: rat mGluR8 modulators via GIRK flux, primary screen, cell-based, thallium flux, HTS (AID 488969). Conditions: HEK293 rat mGluR8, GIRK (G protein-gated inwardly rectifying potassium channel) thallium flux, FluoZin2; at 10 µM; stronger effect = higher value; submaximal glutamate (EC20) added with thallium.
On to `CC1CCN(S(=O)(=O)c2ccc(NC(=O)CN3CCCC(C)C3)cc2)CC1` (stereo unspecified), for which the z-score was 0.282.

On to `Cc1cc(S(=O)(=O)N2CCCC2)ccc1OCC(=O)N1CCOCC1`, for which the z-score was 0.0243.

`CC(=O)Nc1ccc(SCC(=O)c2cc(C)n(C)c2C)cc1`: the z-score is -0.0734.

In the case of `CN(C)S(=O)(=O)c1ccc(C(=O)Nc2nnc(-c3ccc4c(c3)CCCC4)o2)cc1`, the z-score is 5.8 (active).

The compound `Cc1cccnc1NC(=S)NC(=O)c1cccs1` displayed a z-score of 0.0645.

Consider `O=C1COc2ccc(C(=O)c3ccccc3C(=O)NCc3ccco3)cc2N1`, for which the z-score came to 0.0372.

As for `COc1ccc(/C=C2\C(=O)NC(=S)N2C(=O)c2ccc(F)cc2)cc1`, the z-score was 3.14 (active).

On to `CCOC(=O)c1c(NC(=O)OC)sc2c1CCC2`, for which the z-score was 0.00121.

On to `C=CCSc1nnc(NC(=O)CSc2ccccn2)s1`, for which the z-score stood at -0.421.

`Cc1nc(NC(=O)C2CC2)sc1C(=O)N(C)C` came in with a z-score of -0.405.

`COc1cccc(-c2nnc(-c3ccc(C(F)(F)F)cc3)o2)c1` registered a z-score of -0.245.

`O=C1CC(SCc2nc3ccccc3[nH]2)C(=O)N1c1ccc(F)cc1` (stereo unspecified) showed a z-score of 0.0187.

On to `COC(=O)c1ccccc1NC(=S)NC(=O)COc1ccc(C)cc1`, for which the z-score came out at 2.28.

Consider `COC(=O)c1cc(OC)c(OC)cc1NC(=O)c1cc(-c2ccccc2)nc2ccccc12`, for which the z-score came to -0.917.

For `CC(=O)NC(Cc1ccccc1C)C(=O)NC1CCN(c2ncccc2[N+](=O)[O-])CC1` (stereo unspecified), the z-score is -0.207.

For the compound `CCn1cc(C2=NCCO2)c2ccccc21`, the z-score worked out at 2.2.

Compound `O=C(NC1CCCC1)C(c1cccnc1)N(C(=O)c1csnn1)C1CCCC1` (stereo unspecified) displayed a z-score of -0.145.

Compound `COc1cc(C2C(C(=O)N3CCOCC3)=C(C)NC3=C2C(=O)CCC3)ccc1OC(C)=O` (stereo unspecified) yielded a z-score of 0.401.

On to `Cc1ccccc1NC(=O)C1C2CCCC1C2c1ccccc1` (stereo unspecified), for which the z-score was 0.216.

For the compound `CCNC(=O)CSc1nc2cc([N+](=O)[O-])ccc2n1-c1cccc(C(F)(F)F)c1`, the z-score is -0.0324.

Compound `Cc1cc(O)c2c(-c3ccccc3)cc(=O)oc2c1` displayed a z-score of 2.16.

Compound `O=C(CCNS(=O)(=O)c1ccc2c(c1)CCC(=O)N2)NCc1cccnc1` gave a z-score of -0.489.

Consider `COc1ccccc1NC(=O)c1ccc(N)cc1`, for which the z-score is 0.511.

`O=C(NC(=S)Nc1ccc(NC(=O)c2ccco2)cc1)c1ccccc1` gave a z-score of -0.416.

For the compound `CCCOc1ccc(/C=N/NC(=O)C(=O)Nc2ccccn2)cc1`, the z-score was 3.92 (active).

As to `O=S(=O)(NCc1ccccc1)c1ccc(Cl)cc1`, the z-score worked out at 2.77.

The compound `O=C(CCl)c1ccc(Cc2ncc(C(F)(F)F)cc2Cl)s1` gave a z-score of -0.0387.

Take `COCCCNC(=O)c1ccc(N2CCCC2)c(NS(=O)(=O)c2ccc(C)cc2)c1`: the z-score was 0.547.

`CC(C)(C)n1nc2c(c1NC(=O)c1ccco1)CS(=O)C2` (stereo unspecified) came in with a z-score of 0.0777.

The compound `Nn1c(SCc2ccccc2)nnc1-c1ccccn1` yielded a z-score of 0.00631.

In turn, `COc1ccc(CCNC(=O)c2ccc(CN3CCC(Cc4ccccc4)CC3)cc2)cc1` registered a z-score of -0.304.

In turn, `Cc1ccc(/C=N/n2c(-c3cccnc3)n[nH]c2=S)s1` showed a z-score of -0.311.

In turn, `O=C(NC(=S)Nc1ccccc1N1CCOCC1)c1ccc([N+](=O)[O-])cc1` gave a z-score of 0.377.

`O=C(CCSCCC(=O)NCc1ccc(F)cc1)NCc1ccc(F)cc1` gave a z-score of -0.471.

`CC1CCN(CCCNC(=O)c2ccc3c(=O)n(CCc4ccccc4)c(=O)[nH]c3c2)CC1`: the z-score is 4.09 (active).

Turning to `CCOC(=O)c1nnc2c(Br)c(-c3ccccc3)nn2c1C`, the z-score was -0.554.

Take `COCCNC(=O)c1onc(CSc2ccc(C)c(C)c2)c1C(=O)O`: the z-score worked out at -0.0285.

Regarding `COC(=O)Cn1c(CN2CCc3ccccc3C2)nc2c1c(=O)n(C)c(=O)n2C`, the z-score was 5.81 (active).

In the case of `Cc1noc(C)c1C(c1ccccc1)S(=O)(=O)c1ccccc1` (stereo unspecified), the z-score turned out to be 0.53.

`O=C(Nc1ccccc1)N1CCOCC1` returned a z-score of -0.206.

`O=C(O)CC(=O)NC12CC3CC(CC(C3)C1)C2`: the z-score is -0.251 and -0.244.

For the compound `O=C(c1cccc(F)c1)N1CCc2ccccc21`, the z-score was -0.134.

`CC1CC(C)(C)Nc2ccc(OC(=O)c3ccco3)cc21` (stereo unspecified) registered a z-score of 2.2.

Compound `CN(C)S(=O)(=O)N(CC(=O)Nc1ccccc1)c1ccccc1` had a z-score of 0.311.

Compound `O=C(CN1CCCCCCC1)N/N=C/c1ccc(F)c(F)c1` returned a z-score of -0.563.

As for `CS(=O)(=O)Nc1ccc2c(c1)nc1n2CCOC1`, the z-score stood at -0.149.

`Cc1c(Cl)cccc1-c1ccc(/C=N/n2cnnc2)o1` came in with a z-score of -0.29.

As to `O=C(Cn1c(=O)[nH]c2ccsc2c1=O)NC1CCCCCC1`, the z-score is 8.37 (active).

Take `O=C(NNC(=O)C1CCN(Cc2ccccc2)CC1)c1cccc(Cl)c1`: the z-score worked out at 0.0829.

`CSc1ccc(Cc2ccc(Cl)cc2Cl)nn1`: the z-score came out at -0.154.

With `CCOC(=O)C1CCCN(C(=O)c2cc(-c3ccc(C)cc3)on2)C1` (stereo unspecified), the z-score is -0.235.

`Cc1c(NC(=O)C(C)OC(=O)c2cc(Cl)nc(Cl)c2)c(=O)n(-c2ccccc2)n1C` (stereo unspecified) had a z-score of 0.0979.

As for `COc1cccc(NC(=O)COc2ccc(C)cc2)c1`, the z-score was 4.04 (active).

Compound `O=C(/C=C/c1ccccc1Cl)NCc1ccco1` had a z-score of -0.133.

Regarding `CC1CCc2c(sc(NC(=O)CSc3ncnc4c3cnn4-c3ccccc3Cl)c2C#N)C1` (stereo unspecified), the z-score was -0.899.

Turning to `COc1ccc(Nc2ccc(S(=O)(=O)N3CCCCCC3)cc2[N+](=O)[O-])cc1`, the z-score was 0.571.

The compound `CC(=C/C(=O)O)/C=C/c1ccc([N+](=O)[O-])cc1` had a z-score of -0.0461.

For `CC(C)CCNC(=O)C(c1cccnc1)N(CCc1ccccc1)C(=O)Cn1nnc2ccccc21` (stereo unspecified), the z-score is 0.555.

In turn, `CCOc1ccc2ccccc2c1/C=N/NC(=O)CNC(=O)Cc1ccccc1` showed a z-score of -0.191.

Compound `CCOc1ccc2nc(SCc3ccccc3C#N)sc2c1` showed a z-score of -0.141.

`Cc1ccc(NS(=O)(=O)c2cc([N+](=O)[O-])ccc2NNC(=S)Nc2cccc(Cl)c2)c(C)c1` yielded a z-score of -0.12.

Turning to `O=C(CC1NC2CCCCC2NC1=O)Nc1cccc(C(F)(F)F)c1` (stereo unspecified), the z-score is 0.497.

Compound `COc1nc(-c2ccccc2)cc(C(F)(F)F)n1` had a z-score of 0.0363.

The compound `CC(CN(C)Cc1ccccc1)OC(=O)c1ccccc1F` (stereo unspecified) showed a z-score of 0.00558.

Consider `Cc1cccc(C(=O)NNC(=O)C(=O)NC(C)(C)C)c1`, for which the z-score amounted to 2.45.

Take `O=C(OCCN1C(=O)c2cccc3c(N4CCOCC4)ccc(c23)C1=O)c1ccccc1Cl`: the z-score was -0.723.

`Cc1c(NC(=O)C2CC=CCC2C(=O)O)c(=O)n(-c2ccccc2)n1C` (stereo unspecified): the z-score amounted to 2.16.

Regarding `Nc1nc(SCC(=O)NC2CCCC2)[nH]c(=O)c1-c1ccccc1`, the z-score is -0.603.

In the case of `COc1ccccc1NC(=S)NC(NC(=O)c1ccco1)C(Cl)(Cl)Cl` (stereo unspecified), the z-score is -0.246.

Regarding `COC(=O)c1cn(-c2ccc(Cl)cc2)c(=O)c2ccccc12`, the z-score is -0.29.

Take `CCC(C)NC(=O)CN1C(=O)CC(C)(C)S(=O)(=O)c2ccccc21` (stereo unspecified): the z-score was 4.26 (active).
